Only some compounds are listed: those with a hit (about 5.2% of all), similar ones and a draw of the others.
Sfp PPTase inh = qHTS Assay for Inhibitors of Bacillus subtilis Sfp phosphopantetheinyl transferase (PPTase); 4'-phosphopantetheinyl transferase ffp (Bacillus subtilis), Q9F4F7; Biochemical Sfp PPTase activity, qHTS; Potency, µM, for the others: largest response in the series, negative = inhibition, most hits filed as inhibitors; 3.5% of 310,000 active;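 note: the enzyme is Sfp with the accession as filed and its product quenches rhodamine fluorescence; potency is the fitted concentration of half-maximal effect; 0% = enzyme reaction without inhibitor and -100% = no enzyme wells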
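Reaction rates are the 30-min fluorescence difference (ex 525, em 598 nm) in wells containing 15 nM Sfp, 5 uM rhodamine-CoA and 12.5 uM BHQ-2-YbbR at pH 7.6 with 10 mM MgCl2.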
Tau fluor cs = Counterscreen qHTS for Inhibitors of Tau Fibril Formation, Fluorescence Polarization; tau K18 P301L Alexa594 fluorescence, heparin fibrillization; 0.93% of 280,000 active; Potency, µM (titrated, usually from 57.7 µM), without a hit: at the highest dose activity change, negative = decrease; AID 1463, 2008; note: potency is the fitted concentration of half-maximal effect; nearly all actives have a fitted effect of over 55% in size
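Human K18 P301L tau (15 uM unlabeled plus 0.24 uM Alexa 594-labeled, final) in 100 mM sodium acetate pH 7 was mixed with compound and 20 uM heparin and incubated 6 hr at 37 C.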
Tau ThT inhib = qHTS for Inhibitors of Tau Fibril Formation, Thioflavin T Binding | 2.1% of 270,000 active | Microtubule-associated protein tau (Homo sapiens), P10636 | Potency, µM (top dose mostly 57.4 µM), for inactives: at the highest dose activity, negative = inhibition, actives largely listed as inhibitors | recombinant tau K18 P301L, heparin-induced fibrillization, ThT fluorescence; note: potency is the fitted concentration of half-maximal effect; nearly all actives have a fitted effect of over 55% in size
Target sequence (P10636 561-689 P618L limits assumed): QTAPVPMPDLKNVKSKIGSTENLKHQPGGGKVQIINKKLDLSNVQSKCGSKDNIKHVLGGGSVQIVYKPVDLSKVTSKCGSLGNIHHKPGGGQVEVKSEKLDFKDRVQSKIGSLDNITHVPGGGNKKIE
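ThT emission at 510 nm, taken 1 hr after adding 30 uM dye, quantifies aggregates formed when 20 uM heparin acts on human tau K18 P301L for 6 hr at 37 C.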
Tau FP inhib = qHTS for Inhibitors of Tau Fibril Formation, Fluorescence Polarization. Microtubule-associated protein tau (Homo sapiens), P10636. K18 P301L tau heparin fibrillization, Alexa594 FP, 6 h. Potency, µM (doses to about 57.7 µM), for inactives: top-dose activity, negative = inhibition, actives largely listed as inhibitors. 0.39% of 280,000 active. AID 1468, 2008; note: potency is the fitted concentration of half-maximal effect; nearly all actives have a fitted effect of over 55% in size
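FP of Alexa 594-tau after heparin (20 uM) induction. Substrate: human K18 P301L, 15 uM unlabeled, 0.24 uM labeled. Buffer 100 mM sodium acetate pH 7. 6 hr, 37 C.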
FBPA coupling cs = qHTS Assay for Inhibitors of Fructose-1,6-bisphosphate Aldolase from Giardia Lamblia: Coupling assay counterscreen. coupling enzyme system counterscreen, AmpLite Red fluorescence. activity change, negative = inhibition, % at 58.2 µM, hits read low. AID 2472, 2010. 0.67% of 290,000 active; in the data active = activity change below about -30%
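Compounds tested against the coupling enzymes alone at 57.5 uM final; readout was AmpLite Red fluorescence (525/598 nm) after 20 min at RT.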
An asterisk follows results filed as active; ? = inconclusive; . = no result given; [ ] = remark or other dose. Unless noted, calls come from the whole dose curve; as a rule, active = well fitted curve in the direction sought with a large enough effect; inconclusive = small, poorly fitted or top-dose-only effect, or another doubt; inactive = no such curve, though single readings can be large; an effect the other way counts as inactive or inconclusive. Unless noted, % is set by controls: 0 for no effect and ±100 for the full control effect.

SMILES	Sfp PPTase inh	Tau fluor cs	Tau ThT inhib	Tau FP inhib	FBPA coupling cs
N#C/C(=N\Nc1cccc(C(F)(F)F)c1)C(=O)c1csc(-c2cccnc2)n1	0%	-15%	4.5µM*	10%	12
CN1CCC2(CC1)CCN(C(=O)c1cccc(F)c1)CC2	17%	.	.	.	0
C=CCn1c(SCc2nc3ccccc3c(=O)[nH]2)nc2ccccc2c1=O	50µM*	-15%	-8%	-12%	0
CCc1ccccc1-n1c2c(cc(-c3nc(-c4ccc(Cl)cc4)cs3)c1=O)C(=O)CC(C)(C)C2	.	0%	5%	-19%	.
COc1ccccc1-c1noc(CCCC(=O)Nc2cccc(C(F)(F)F)c2)n1	.	-23%	0%	-8%	.
CCCn1nc([N+](=O)[O-])c(C(C#N)c2nc3ccccc3s2)c(Cl)c1=O (stereo not drawn)	17%	5µM*[quencher]	4µM*	18µM*	5
N#CC1=C(N)Oc2c(oc(CO)cc2=O)C1c1ccsc1 (stereo not drawn)	50µM*	-7%	-16%	-9%	-15
O=c1cc(O)c2sc(Nc3ccc(F)c(Cl)c3)nc2[nH]1	-100%	?	28µM*	?	-20
COC(=O)c1c(-c2ccc(Cl)cc2)noc1N1CCN(c2cccc(OC)c2)CC1	.	-15%	-15%	7%	.
CC1(OC(=O)C2CCCC2)C(=O)C=C2C=C(c3ccsc3)N(CCN3CCOCC3)C=C2C1=O (stereo not drawn)	-5%	-10%[11.6 µM]	?	?	-44*
N#Cc1c(-c2cccnc2)cc(-c2ccccc2)nc1N	-1%	-6%	-3%	-1%	0
CC[C@H](C)[C@H](NC(=O)[C@H](C)NC(=O)[C@H](Cc1cnc[nH]1)NC(=O)[C@@H]1CCCN1C(=O)CNC(=O)[C@H](CC(C)C)NC(=O)[C@H](CC(C)C)NC(=O)[C@H](Cc1ccc(O)cc1)NC(=O)CNC(=O)[C@H](C)NC(=O)[C@H](CO)NC(=O)[C@H](CC(N)=O)NC(=O)[C@H](CC(C)C)NC(=O)[C@@H](NC(=O)[C@H](Cc1c[nH]c2ccccc12)NC(=O)CN)[C@@H](C)O)C(=O)O	-11%	.	.	.	0
CC(C)C(=O)N1CCN(c2ccc([N+](=O)[O-])c(NC(C)c3ccccc3)c2)CC1 (stereo not drawn)	-11%	-24%	16µM*	2%	-11
O=C1C([N+](=O)[O-])=C(O)c2cccc3cccc1c23	8.9µM*	.	.	.	-51*
COc1ccccc1NS(=O)(=O)c1cc(NC(=O)c2ccc(Cl)nc2)ccc1Cl	-16%	22µM*[quencher]	15%	25µM*	-3
COc1cc(NS(=O)(=O)c2ccc(Nc3nc(-c4ccccc4)cs3)cc2)nc(OC)n1	-7%	13µM*[quencher]	?	?	5
O=C(c1ccccc1)c1c[nH]c2ccccc12	11%	.	.	.	0
O=C(O)c1ccccc1N/N=C\c1ccnc2ccccc12	12%	-24%	5µM*	11%	2
COc1ccc(C)cc1Nc1n[n+](-c2ccccc2)c(-c2ccc(N(C)C)cc2)s1	20µM*	.	.	.	0
CCN(CC)c1ccc(/C=C(\C#N)C(=O)c2ccc(Br)cc2)cc1	-10%	?	?	-9%	0
CCOc1ccc(N2C(=O)CS/C2=C(\C(Cl)=C(Cl)Cl)[N+](=O)[O-])cc1	2%	?	16µM*	?	-2
COc1ccc(N2C(=O)c3ccccc3NC2c2ccc(OC)c(COc3ccccn3)c2)cc1 (stereo not drawn)	2%	-9%	-10%	14%	3
CCOc1ccc(C(C)NC(=S)NC2CCCCC2)cc1OCC (stereo not drawn)	15%	-17%	-3%	10%	2
CCCCc1nn2c(C)c(-c3ccc(OCC)cc3)nc2s1	.	-17%	?	3%	.
CC(=O)C1=C(C)NC(SCC(=O)c2ccccc2)=C(C#N)C1CC(C)C (stereo not drawn)	20µM*	-19%	-18%	-8%	-4
SMILES	Sfp PPTase inh	Tau fluor cs	Tau ThT inhib	Tau FP inhib	FBPA coupling cs
O=C(O)C1=C(CSc2nnnn2CS(=O)(=O)O)CS[C@@H]2[C@H](NC(=O)[C@H](O)c3ccccc3)C(=O)N12	79µM*	.	.	.	.
O=C(CSc1ncccc1-c1nc2ccccc2[nH]1)NCc1ccco1	40µM*	-21%	?	?	-1
CCN(CC)CCCNC(=O)CCCn1ncn2c(cc3occc32)c1=O	.	-3%	1%	-5%	.
COc1ccc(N(CC(C)C)S(=O)(=O)c2nnc(NC(=O)c3cccs3)s2)cc1	.	-22%	-11%	-5%	.
O=C1CC(=O)N(CCc2ccccc2)C(=O)N1CCc1ccccc1	?	-26%	28µM*	?	-1
CCN(CC)c1ccc(-c2sc(Nc3ccccc3)n[n+]2-c2ccc(F)cc2)cc1	56µM*	.	.	.	1
Cc1ccc(C)c(NC(=S)/C(=C(\[O-])c2ccc(Cl)s2)[n+]2ccccc2)c1	50µM*	-15%	?	-6%	-40*
CCN(c1ccccc1)S(=O)(=O)c1nnc(NC(=O)COc2ccc(OC)cc2)s1	.	-9%	?	-1%	.
Cc1cccc(Nc2nc(N)c([N+](=O)[O-])c(NCc3ccccc3)n2)c1	-14%	?	?	?	-2
CC(C)C(=O)NC(c1ccc([N+](=O)[O-])cc1)c1c(O)ccc2ccccc12 (stereo not drawn)	5%	?	20µM*	?	-2
CCOC(=O)c1cccc(NC(=O)c2cc(-c3ccc(Cl)s3)nc3ccccc23)c1	.	-14%	11%	?	.
Cc1ccc(C(=O)Nc2sc(C)c(C)c2C(=O)c2ccccc2)cc1	20µM*	-17%	?	-4%	0
CCN1C(=O)c2ccccc2Sc2ccc(NC(=O)Nc3cccc([N+](=O)[O-])c3C)cc21	.	?	1%	16µM*	.
CCNC(=S)N(CCc1c(C)[nH]c2ccc(C)cc12)Cc1cccs1	27%	14µM*[quencher]	?	?	-2
Cc1ccc(Nc2nc(-c3c(C)nc4ccccn34)cs2)cc1	45µM*	10µM*[quencher]	11µM*	?	0
CCCCN(C)c1nnc(NC(=O)Nc2cccc(C(C)=O)c2)s1	.	-27%	?	-10%	.
CN(C)c1ccc(C(c2nnnn2C(C)(C)C)N2CCN(C(=O)c3ccco3)CC2)cc1 (stereo not drawn)	-24%	?	16µM*	-14%	0
COc1ccccc1C(=O)N1CCC(N2CCN(c3ccccc3OC)CC2)CC1	89µM*	-16%	-18%	-5%	-2
COc1ccc(C(=O)NCC2(N3CCN(C)CC3)CCCCC2)cc1	.	0%	1%	-3%	.
CCN(CC)C(=O)Cn1c(=O)n(-c2ccc(C)c(C)c2)c(=O)c2c(C)c(C(=O)N(CC)CC)sc21	.	0%	7%	-1%	.
Cc1ccc(NC(=O)C2CCC(CNS(=O)(=O)c3csc(C(N)=O)c3)CC2)cc1Cl (stereo not drawn)	.	-5%	2%	-14%	.
COCCN(C(=S)Nc1c(C)cc(C)cc1C)C(C)c1cccs1 (stereo not drawn)	50µM*	-15%	-14%	2%	1
CCN(C(=O)CSc1ccc2c(c1)OCCO2)C1CCS(=O)(=O)C1 (stereo not drawn)	-4%	-18%	-9%	-10%	3
Clc1ccc(-c2nnc3sc(-c4ccccn4)nn23)cc1	11%	-2%	-1%	-3%	-3
